# In PubChem BioAssay (NCATS):
# Where “and” joins values, the source holds several entries; their conditions need not be identical. Equal entries are not always repeated. Unmarked numbers belong to inactive results. Results filed as inconclusive are left out. A call without a number means that no potency is given here. Calls of active or inactive are those of the source. Unless noted, calls follow the shape of the dose curve; as a rule, active = well fitted curve in the direction sought with a large enough effect; inconclusive = small, poorly fitted or top-dose-only effect, or another doubt; inactive = no such curve, though single readings can be large; an effect the other way counts as inactive or inconclusive.
# Legend:
# [1] = molecular target: Nuclear receptor subfamily 1 group I member 3 (Homo sapiens) (UniProt Q14994); test: Primary qHTS for antagonist of constitutive androstane receptor (CAR) against the NCATS DSHEA and TCM libraries (AID 1794836);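 also: HepG2 cells stably expressing hCAR with CYP2B6 luciferase reporter stimulated by CITCO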
# Method in brief: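 Antagonist mode: CAR reporter luminescence (ONE-Glo) in HepG2-CYP2B6-hCAR cells stimulated with 48 uM CITCO (final) over 24 h at 37 C, compounds titrated; viability read first by CellTiter-Fluor fluorescence.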
# [2] = Cell Viability - SH-SY5Y (AID 544); conditions: SH-SY5Y neuroblastoma cell viability; viability change, negative = cytotoxic: at 92.2 µM (top of the series);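 also: cells exposed to compound for 40 hours; nearly all actives have a fitted effect of over 55% in size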
# Method in brief: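 Cytotoxicity measured via ATP-dependent luciferase luminescence (CellTiter-Glo) following 40 h, 37 °C exposure of 1500 SH-SY5Y cells per well. Concentration-response data were fitted with the standard Hill equation to give AC50.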
# [3] = Cellular Toxicity (caspase-3) Hek293 (AID 664);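 also: cells exposed to compound for 16 h at 37 °C before readout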
# Method in brief: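 Concentration-response qHTS: caspase 3/7 activation measured by luminescent aminoluciferin substrate cleavage after 16 h compound exposure of Hek 293 cells. AC50 from Hill equation, with DMSO as basal and 100 uM tamoxifen as 100%.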
# [4] = Cellular Toxicity (caspase-3) N2a (AID 665); conditions: N2a cells, luminescence, normalized: DMSO 0%, 10 µM staurosporine 100%; at 92.2 µM (top of the series);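 also: compound exposure lasted 16 h at 37 °C before readout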
# Method in brief: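 Caspase-3/7 activation measured as luminescence from Caspase-Glo reagent (1 h, room temperature) after 16 h compound exposure of mouse N2a cells. AC50 values from Hill-equation concentration-response, scaled between DMSO and 10 uM staurosporine.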
# [5] = MultiTox-Fluor Cytotoxicity Assay - LYMP1-002 - Live Cells (AID 955);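 also: cells exposed to compound for 16 hours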
# Method in brief: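 After 16 h compound exposure at 37 C, live LYMP1-002 lymphoblastoid cells (2500/well) were quantified by cleavage of cell-permeant GF-AFC substrate, read at 405/510 nm after 60 min. Concentration-response fitted with Hill equation for AC50.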
# [6] = Cell Viability - LYMP2-011 (AID 969); also: nearly all actives have a fitted effect of over 60% in size
# Method in brief: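 Cytotoxicity qHTS with ATP content as read-out: lymphoblastoid cells (2500/well) exposed to compound for 24 h at 37 C, then luciferase luminescence measured. Concentration-response data fitted with the standard Hill equation to give AC50.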
# [7] = Cell Viability - LYMP2-015 (AID 971); also: nearly all actives have a fitted effect of over 55% in size
# Method in brief: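 Cytotoxicity readout: decrease in intracellular ATP (CellTiter-Glo luminescence) in 2500 LYMP2-015 lymphoblastoid cells/well after 24 h compound exposure at 37 C. Concentration-response data fitted with the standard Hill equation to give AC50.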
# [8] = Cell Viability - LYMP2-023 (AID 975);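 also: cellular ATP measured by luciferase luminescence as viability proxy; nearly all actives have a fitted effect of over 55% in size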
# Method in brief: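 Intracellular ATP, read by CellTiter-Glo luminescence, reports viability after 24 hr compound exposure at 37 C. 2500 lymphoblastoid cells/well (LYMP2-023) seeded 5 hr beforehand; Hill fits give AC50; positive control tetraoctylammonium bromide.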
# [9] = Cell Viability - LYMP1-002 - Assay at 40 hr (AID 994); also: nearly all actives have a fitted effect of over 60% in size
# Method in brief: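 Cytotoxicity was read as loss of cellular ATP (CellTiter-Glo luminescence) after 40 hr compound exposure at 37 C of 2500 LYMP1-002 lymphoblastoid cells per well. Concentration-response data were fitted with the standard Hill equation to give AC50.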
# [10] = molecular target: Peroxisome proliferator-activated receptor gamma (Homo sapiens) (UniProt P37231); test: qHTS assay for small molecule antagonists of peroxisome proliferator-activated receptor gamma signaling (AID 588537; active = well fitted inhibition curve with a large enough effect in the signal ratio, with a control signal flat, not every such curve was filed as active; the % refers to the signal ratio;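 also: reporter cells co-stimulated with 50 nM rosiglitazone agonist during compound treatment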)
# Method in brief: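 Antagonist-mode β-lactamase reporter screen run as a titration series. HEK293 PPARγ-UAS-bla cells are stimulated with rosiglitazone (50 nM final) for 16 h, then CCF4 is read at 460/530 nm. Data are scaled between DMSO and rosiglitazone and fitted to the Hill equation.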
# [11] = molecular target: Thyroid hormone receptor beta (Homo sapiens) (UniProt P10828); test: qHTS assay for small molecule agonists of thyroid hormone receptor beta signaling (AID 588545; calls by dose curve)
# Method in brief: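 Agonist-mode beta-lactamase reporter assay, HEK 293 cells, 2% charcoal/dextran FBS; cells plated 4 hrs, compound 18 hrs at 37 C, CCF4 2 hrs RT. Normalized to 10 nM T3 (100%) and DMSO (0%); Hill fit gives EC50, efficacy.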
# [12] = qHTS assay for small molecule agonists of the antioxidant response element (ARE) signaling pathway (AID 651741; active = well fitted activation curve with a large enough effect in the signal ratio; the % refers to the signal ratio; also: potency is read from the fitted curve at half-maximal effect)
# Method in brief: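 Beta-lactamase reporter under ARE control in HepG2 cells, 2,000 per well, was induced by 16 h compound treatment at 37 C. Read-out was fluorescence from LiveBLAzer B/G FRET substrate after 2 h at room temperature.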
# [13] = molecular target: Voltage-gated inwardly rectifying potassium channel KCNH2 (Homo sapiens) (UniProt Q12809); test: qHTS Assay for Small Molecule Inhibitors of the Human hERG Channel Activity (AID 588834);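 also: lower thallium flux fluorescence means stronger hERG block; nearly all actives have a fitted effect of over 50% in size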; also: potency is read from the fitted curve at half-maximal effect
# Method in brief: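 Cells were infected with hERG-BacMam virus for 4 hrs at room temperature, grown overnight, then seeded at 2000/well. After dye loading and roughly 10 min compound treatment, thallium influx was triggered and fluorescence recorded.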
# [14] = Cell Viability - MRC5 (AID 434; calls by dose curve;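 also: potency is read from the fitted curve at half-maximal effect; cells exposed to compound for 40 hours at 37 °C; potency reflects cytotoxicity seen as loss of intracellular ATP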); conditions: MRC5 lung fibroblast viability, qHTS
# Method in brief: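 AC50 values come from Hill-equation fits of intracellular ATP loss, measured by CellTiter-Glo luminescence. Normal lung fibroblasts (MRC5) had 40 hr compound treatment at 37 C, normalized between DMSO and 100 uM tamoxifen.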
# [15] = Cell Viability - H-4-II-E (AID 543);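 also: cells exposed to compound for 40 hours; nearly all actives have a fitted effect of over 35% in size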
# Method in brief: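 CellTiter-Glo luminescence (intracellular ATP) measured after 40 h compound exposure at 37 °C in H-4-II-E rat hepatoma cells seeded at 1500/well. Values are AC50s fitted with the standard Hill equation.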
# [16] = Cell Viability - LYMP2-013 (AID 970); also: nearly all actives have a fitted effect of over 55% in size
# Method in brief: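 qHTS cytotoxicity: ATP-dependent luminescence (CellTiter-Glo, 30 min room temperature) read after 24 h compound exposure at 37 C of 2500 LYMP2-013 lymphoblastoid cells per well. Concentration-response fitted with Hill equation to give AC50.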
# [17] = molecular target: Bile acid receptor (Homo sapiens) (UniProt Q96RI1); test: qHTS assay for small molecule antagonists of farnesoid X receptor signaling (AID 588526; calls by dose curve)
# Method in brief: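 Beta-lactamase reporter antagonist mode: HEK293T FXR-UAS-bla cells, titrated compound, CDCA stimulation, 16 h 37 C, CCF4 dye 2 h RT. Data normalized to CDCA 50 uM and DMSO; Hill-fit IC50.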
# [18] = molecular target: Peroxisome proliferator-activated receptor delta (Homo sapiens) (UniProt Q03181); test: qHTS assay for small molecule agonists of peroxisome proliferator-activated receptor delta signaling (AID 588534; calls by dose curve)
# Method in brief: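 Agonist-mode beta-lactamase reporter readout (CCF4 dye, 2 h at RT) after 18 h at 37 °C exposure to a titration; Hill-equation fitting gave EC50 and maximal response.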
# [19] = Cell Viability - LYMP2-005 (AID 967)
# Method in brief: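 qHTS viability screen in LYMP2-005 cells: 24 h at 37 C with compound, ATP luminescence via CellTiter-Glo, AC50 from Hill curves.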
# [20] = qHTS assay for small molecule activators of the nuclear factor-kappa B (NF-kB) signaling pathway (AID 651749; active = well fitted activation curve with a large enough effect in the signal ratio; the % refers to the signal ratio); conditions: NF-kB-bla ME-180 cells, beta-lactamase FRET ratio, 16 h; activation: hits give high values
# Method in brief: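 Activation measured after 16 hr compound treatment at 37C, 5% CO2, of 2,000 ME-180 cells/well stably expressing an NF-kB response element–driven beta-lactamase reporter, via FRET-disruption fluorescence.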
# Chain of Nuclear receptor subfamily 1 group I member 3 (Homo sapiens) (Q14994 whole entry, looked up): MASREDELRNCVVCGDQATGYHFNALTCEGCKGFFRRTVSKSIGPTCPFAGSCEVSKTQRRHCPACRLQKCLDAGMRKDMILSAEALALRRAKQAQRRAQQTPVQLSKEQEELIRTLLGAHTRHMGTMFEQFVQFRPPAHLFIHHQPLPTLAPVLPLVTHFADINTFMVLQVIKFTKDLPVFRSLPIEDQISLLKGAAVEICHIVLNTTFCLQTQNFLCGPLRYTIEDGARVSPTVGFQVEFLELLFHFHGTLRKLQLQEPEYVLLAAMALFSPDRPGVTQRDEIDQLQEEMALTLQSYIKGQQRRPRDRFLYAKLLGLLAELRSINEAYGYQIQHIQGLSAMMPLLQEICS
# Chain of Thyroid hormone receptor beta (Homo sapiens) (P10828 whole entry, looked up): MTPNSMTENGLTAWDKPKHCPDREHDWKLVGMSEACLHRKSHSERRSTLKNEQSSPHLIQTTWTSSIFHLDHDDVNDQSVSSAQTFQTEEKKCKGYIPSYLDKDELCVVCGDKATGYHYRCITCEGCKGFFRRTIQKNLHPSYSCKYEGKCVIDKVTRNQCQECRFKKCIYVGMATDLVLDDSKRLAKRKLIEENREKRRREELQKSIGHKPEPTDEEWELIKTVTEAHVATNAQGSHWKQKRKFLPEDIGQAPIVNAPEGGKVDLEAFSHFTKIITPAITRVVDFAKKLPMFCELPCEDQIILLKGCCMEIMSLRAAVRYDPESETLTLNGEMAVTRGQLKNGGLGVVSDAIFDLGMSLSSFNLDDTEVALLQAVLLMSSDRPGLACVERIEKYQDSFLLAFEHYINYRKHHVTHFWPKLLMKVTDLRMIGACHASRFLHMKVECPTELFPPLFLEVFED
# Chain of Peroxisome proliferator-activated receptor delta (Homo sapiens) (Q03181 whole entry, looked up): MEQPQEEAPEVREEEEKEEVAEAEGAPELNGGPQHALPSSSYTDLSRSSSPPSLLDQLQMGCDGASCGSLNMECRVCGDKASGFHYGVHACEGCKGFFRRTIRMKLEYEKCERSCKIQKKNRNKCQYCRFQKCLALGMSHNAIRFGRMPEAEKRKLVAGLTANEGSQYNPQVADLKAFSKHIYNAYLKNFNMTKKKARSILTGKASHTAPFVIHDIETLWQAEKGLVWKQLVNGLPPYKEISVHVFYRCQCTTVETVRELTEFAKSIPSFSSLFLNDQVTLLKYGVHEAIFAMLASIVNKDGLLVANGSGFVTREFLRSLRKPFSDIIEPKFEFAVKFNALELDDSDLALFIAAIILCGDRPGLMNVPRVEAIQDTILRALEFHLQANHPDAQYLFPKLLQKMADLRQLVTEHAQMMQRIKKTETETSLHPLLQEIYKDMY
# Chain of Voltage-gated inwardly rectifying potassium channel KCNH2 (Homo sapiens) (Q12809 whole entry, looked up): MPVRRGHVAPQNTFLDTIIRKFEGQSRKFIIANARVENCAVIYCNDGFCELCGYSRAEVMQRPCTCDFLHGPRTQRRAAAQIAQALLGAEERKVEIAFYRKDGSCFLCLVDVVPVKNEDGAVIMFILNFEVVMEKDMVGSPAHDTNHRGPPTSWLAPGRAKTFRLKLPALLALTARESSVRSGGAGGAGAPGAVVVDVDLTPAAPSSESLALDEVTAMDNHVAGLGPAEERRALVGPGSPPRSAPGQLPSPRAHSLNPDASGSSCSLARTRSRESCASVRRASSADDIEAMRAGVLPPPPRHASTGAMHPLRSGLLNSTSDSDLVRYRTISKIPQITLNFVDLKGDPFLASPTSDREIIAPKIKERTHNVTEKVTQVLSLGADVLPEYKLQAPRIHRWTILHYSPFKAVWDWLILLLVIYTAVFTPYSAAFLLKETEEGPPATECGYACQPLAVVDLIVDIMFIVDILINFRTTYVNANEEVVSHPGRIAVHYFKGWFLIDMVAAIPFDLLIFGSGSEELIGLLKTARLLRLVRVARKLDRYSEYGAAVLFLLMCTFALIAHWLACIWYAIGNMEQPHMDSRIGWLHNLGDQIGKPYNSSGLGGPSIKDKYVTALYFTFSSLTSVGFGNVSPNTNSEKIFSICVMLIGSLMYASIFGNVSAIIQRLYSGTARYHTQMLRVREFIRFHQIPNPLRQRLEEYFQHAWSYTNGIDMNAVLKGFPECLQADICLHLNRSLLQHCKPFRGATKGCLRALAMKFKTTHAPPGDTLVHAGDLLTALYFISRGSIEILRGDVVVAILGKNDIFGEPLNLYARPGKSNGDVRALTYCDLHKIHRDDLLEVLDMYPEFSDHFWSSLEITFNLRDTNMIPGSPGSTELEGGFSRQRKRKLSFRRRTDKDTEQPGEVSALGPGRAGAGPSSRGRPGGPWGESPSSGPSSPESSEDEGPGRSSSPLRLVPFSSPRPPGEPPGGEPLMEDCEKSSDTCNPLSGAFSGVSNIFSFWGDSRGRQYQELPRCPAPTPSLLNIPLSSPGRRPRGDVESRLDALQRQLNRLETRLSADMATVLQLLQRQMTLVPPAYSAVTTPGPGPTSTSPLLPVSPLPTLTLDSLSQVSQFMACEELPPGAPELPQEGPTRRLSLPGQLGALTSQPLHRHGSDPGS
# Chain of Peroxisome proliferator-activated receptor gamma (Homo sapiens) (P37231 whole entry, looked up): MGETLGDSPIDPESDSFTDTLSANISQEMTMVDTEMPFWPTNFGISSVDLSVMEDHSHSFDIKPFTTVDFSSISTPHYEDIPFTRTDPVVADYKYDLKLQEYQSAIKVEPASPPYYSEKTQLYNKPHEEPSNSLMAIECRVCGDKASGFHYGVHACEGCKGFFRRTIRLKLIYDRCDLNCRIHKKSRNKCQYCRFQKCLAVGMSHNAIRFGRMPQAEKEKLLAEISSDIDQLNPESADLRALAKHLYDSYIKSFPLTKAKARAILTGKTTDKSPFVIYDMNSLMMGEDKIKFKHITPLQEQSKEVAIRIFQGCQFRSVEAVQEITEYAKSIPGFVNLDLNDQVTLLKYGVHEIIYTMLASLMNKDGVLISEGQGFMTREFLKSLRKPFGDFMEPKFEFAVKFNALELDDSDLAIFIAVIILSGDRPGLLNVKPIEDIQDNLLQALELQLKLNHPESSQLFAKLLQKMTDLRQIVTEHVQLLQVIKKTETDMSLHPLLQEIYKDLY
# Chain of Bile acid receptor (Homo sapiens) (Q96RI1 whole entry, looked up): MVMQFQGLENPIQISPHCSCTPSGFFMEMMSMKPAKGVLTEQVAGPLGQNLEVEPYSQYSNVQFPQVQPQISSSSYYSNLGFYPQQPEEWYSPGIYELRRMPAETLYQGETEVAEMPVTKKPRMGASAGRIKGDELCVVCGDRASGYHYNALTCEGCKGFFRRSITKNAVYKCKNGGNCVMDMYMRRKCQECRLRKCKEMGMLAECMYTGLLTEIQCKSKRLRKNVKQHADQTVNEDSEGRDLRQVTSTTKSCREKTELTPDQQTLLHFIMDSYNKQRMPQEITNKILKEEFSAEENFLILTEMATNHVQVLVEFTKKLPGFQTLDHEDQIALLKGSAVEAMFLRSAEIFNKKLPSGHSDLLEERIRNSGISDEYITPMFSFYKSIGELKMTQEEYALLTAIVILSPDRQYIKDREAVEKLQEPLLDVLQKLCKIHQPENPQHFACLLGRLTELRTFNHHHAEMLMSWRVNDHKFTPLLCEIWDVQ
compound,measurement,setting,value
CC1=C2[C@H](/C=C(\C)C(=O)O)CC[C@@H](C)[C@H]2CC1,Potency,[1],inactive
CC[C@H](CC[C@@H](C)[C@H]1CCC2C3CCC4C[C@@H](O)CC[C@]4(C)C3CC[C@@]21C)C(C)C (stereo partly drawn),Potency,[1],inactive
CCCCCCCCCCCCCCCCCCCCCC(=O)O,Potency,[1],inactive
COC(=O)C1=CO[C@@H](C)[C@H]2CN3CCc4c([nH]c5ccccc45)[C@@H]3C[C@H]12,Potency,[1],inactive
C[C@@H]1CC[C@]2(C)CC[C@]3(C)C(=CC(=O)C4[C@@]5(C)CC[C@@H](O)[C@](C)(C(=O)O)C5CC[C@]43C)C2[C@H]1C (stereo partly drawn),Potency,[1],inactive
O=C(O[C@@H]1Cc2c(O)cc(O)cc2O[C@@H]1c1ccc(O)c(O)c1)c1cc(O)c(O)c(O)c1,Potency,[1],inactive
C[S+](CC[C@H](N)C(=O)O)C[C@H]1O[C@@H](n2cnc3c(N)ncnc32)[C@H](O)[C@@H]1O (stereo partly drawn),Potency,[1],inactive
O=C(OC[C@H]1O[C@@H](OC(=O)c2cc(O)c(O)c(O)c2)[C@H](OC(=O)c2cc(O)c(O)c(O)c2)[C@@H](OC(=O)c2cc(O)c(O)c(O)c2)[C@@H]1OC(=O)c1cc(O)c(O)c(O)c1)c1cc(O)c(O)c(O)c1,Potency,[1],inactive
O=c1cc(-c2ccc(O)c(O)c2)oc2cc(O[C@@H]3O[C@@H](CO)[C@@H](O)[C@@H](O)[C@H]3O)cc(O)c12,Potency,[1],inactive
CC/C=C\C/C=C\C/C=C\CCCCCCCC(=O)O,Potency,[1],inactive
CCC(/C=C/[C@@H](C)[C@H]1CCC2C3CC=C4C[C@@H](O)CC[C@]4(C)C3CC[C@@]21C)C(C)C (stereo partly drawn),Potency,[1],inactive
O=c1ccc2ccc(O)cc2o1,Potency,[1],inactive
C=C1CC[C@H](O)C/C1=C\C=C1/CCC[C@]2(C)[C@@H]([C@H](C)CC[C@H](C)C(C)C)CC[C@@H]12,Potency,[1],inactive
COC1=CC(=O)O[C@@H](/C=C/c2ccc3c(c2)OCO3)C1,Potency,[2],inactive
same,outcome,[3],inactive
same,caspase-3 activation,[4],-17.2%
same,outcome,[5],inactive
same,Potency,[6],inactive
same,Potency,[7],inactive
same,Potency,[8],inactive
same,Potency,[9],inactive
same,Potency,[10],inactive
same,outcome,[11],inactive
same,Potency,[12],6.68 µM (active)
O=C(/C=C/c1ccc(O)c(O)c1)OC1[C@H](O)CC(O)(C(=O)O)C[C@@H]1O (stereo partly drawn),Potency,[1],inactive
OC[C@H]1O[C@@H](OC[C@H]2O[C@@H](OC/C=C/c3ccccc3)[C@H](O)[C@@H](O)[C@@H]2O)[C@@H](O)[C@@H]1O,Potency,[1],inactive
O=C(OCC1=C[C@@H](O)[C@@H]2C=CO[C@@H](O[C@@H]3O[C@H](CO)[C@@H](O)[C@H](O)[C@H]3O)[C@H]12)c1ccc(O)cc1,Potency,[1],inactive
O=c1cc(-c2ccc(O)cc2)oc2cc(O[C@@H]3O[C@H](CO)[C@@H](O)[C@H](O)[C@H]3O[C@@H]3OC[C@](O)(CO)[C@H]3O)cc(O)c12,Potency,[1],inactive
COc1cc(/C=C/c2ccccc2)oc(=O)c1,Potency,[1],inactive
O=C(/C=C/c1ccc(O)c(O)c1)O[C@@H]1CC(C(=O)O)=C[C@@H](O)[C@H]1O,Potency,[1],inactive
Oc1cc(O)c2c(c1)O[C@@H](c1cc(O)c(O)c(O)c1)[C@H](O)C2,Potency,[1],inactive
CC(C)=CCC[C@](C)(O[C@@H]1O[C@H](CO)[C@@H](O)[C@H](O)[C@H]1O)[C@H]1CC[C@]2(C)[C@@H]1[C@H](O)C[C@@H]1[C@@]3(C)CC[C@H](O)C(C)(C)[C@@H]3[C@@H](O[C@@H]3O[C@H](CO)[C@@H](O)[C@H](O)[C@H]3O)C[C@]12C,Potency,[1],inactive
CCCCCCCCC/C=C/C(=O)CCc1ccc(O)c(OC)c1,Potency,[1],inactive
O=C(/C=C/c1ccc(O)c(O)c1)O[C@H]1[C@H](O)C[C@](O)(C(=O)O)C[C@H]1OC(=O)/C=C/c1ccc(O)c(O)c1,Potency,[1],inactive
S=C(S)N1CCCC1,Potency,[13],3.55 µM (active)
CCCCCCCC/C=C\CCCCCCCCCCCCCC(=O)O,Potency,[1],inactive
C[C@@H]1OC(O[C@H]2[C@H](O)[C@@H](O)[C@H](OC[C@H]3O[C@@H](OC(=O)[C@]45CCC(C)(C)C[C@@H]4C4=CCC6[C@@]7(C)CC[C@H](OC8OC[C@H](O)[C@H](O)[C@H]8OC8O[C@@H](C)[C@H](O)[C@@H](O)[C@H]8O)[C@@](C)(CO)C7CC[C@@]6(C)[C@]4(C)CC5)[C@H](O)[C@@H](O)[C@@H]3O)O[C@@H]2CO)[C@H](O)[C@H](O)[C@H]1O (stereo partly drawn),Potency,[1],inactive
COC1=C(OC)C(=O)C(C/C=C(\C)CC/C=C(\C)CC/C=C(\C)CC/C=C(\C)CC/C=C(\C)CC/C=C(\C)CC/C=C(\C)CC/C=C(\C)CC/C=C(\C)CCC=C(C)C)=C(C)C1=O,Potency,[1],inactive
O=C=NC1CCCCC1,Potency,[14],> 92 µM
same,Potency,[15],inactive
same,Potency,[2],inactive
same,outcome,[3],inactive
same,caspase-3 activation,[4],0.146% and -1.42%
same,Potency,[16],inactive
same,Potency,[9],inactive
same,outcome,[17],inactive
same,outcome,[18],inactive
same,Potency,[10],inactive
same,Potency,[13],inactive
same,Potency,[12],inactive
Nc1c(Cl)c(Cl)nc(C(=O)O)c1Cl,Potency,[14],> 92 µM
same,Potency,[15],inactive
same,Potency,[2],inactive
same,caspase-3 activation,[4],-2.12%
same,outcome,[5],inactive
same,Potency,[19],inactive
same,Potency,[8],inactive
same,Potency,[9],inactive
same,outcome,[18],inactive
same,Potency,[10],inactive
same,outcome,[11],inactive
same,Potency,[12],inactive
same,activation,[20],-0.763% and -1.51% and -1.13%
